This note sets out measurements from the supplement of paper PMC8975748.

Structures can show the parent of a compound that is named as a salt.

The test system of this assay is Saccharomyces cerevisiae BY4741 SeMeCo community. Nature of the assay: z-score of subpopulation abundance vs DMSO median, subpopulation auxotrophic for L; higher = larger share of this subpopulation than in DMSO controls. Particulars: 10 µM; 24 h; SM minimal medium; subpopulation (auxotrophy): L. The method, then:
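Fluorescent four-plasmid SeMeCo (self-establishing metabolically cooperating S. cerevisiae BY4741 community; plasmids pH-mRuby2, pL-mWasabi, pU-eCFP, pM-TagRFP657) was grown 24 h in minimal SM medium with each Selleck FDA-approved drug at 10 µM in 384-well plates. Cells were fixed and imaged by high-content confocal microscopy. For each auxotrophic subpopulation (and the prototroph), a z-score gives the deviation from the DMSO vehicle-control population median.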
Regarding `COc1ccc(NS(=O)(=O)c2ccc(N)cc2)nn1` [Sulfamethoxypyridazine], the “z-score of subpopulation abundance” value was -0.07. For the molecule `CC(c1cc2ccccc2s1)N(O)C(N)=O` (stereo not given) [Zileuton], the “z-score of subpopulation abundance” value was found to be 0.85. Take `CO/N=C(\C(=O)N[C@@H]1C(=O)N2C(C(=O)O)=C(COC(N)=O)CS[C@H]12)c1ccco1` [Cefuroxime sodium]: the “z-score of subpopulation abundance” value was -0.97. Turning to `Nc1ccc(S(=O)(=O)c2ccc(N)cc2)cc1` [Dapson], the “z-score of subpopulation abundance” value is 0.59. On to `N[C@H]1CONC1=O` [L-Cycloserine], for which the “z-score of subpopulation abundance” value came out at 2.81. With `CN(CCOc1ccc(NS(C)(=O)=O)cc1)CCc1ccc(NS(C)(=O)=O)cc1` [Dofetilide] the figure was -0.53; with `CC/C(=C(\c1ccccc1)c1ccc(OCCN(C)C)cc1)c1ccccc1` [Tamoxifen Citrate], -0.42. `CC(=O)Oc1ccccc1C(=O)O` [Aspirin]: the “z-score of subpopulation abundance” value is -0.15.

In the case of `O=c1ccc2ccc(OCCCCN3CCN(c4cccc5sccc45)CC3)cc2[nH]1` [Brexpiprazole], the “z-score of subpopulation abundance” value was determined as 0.33. As to `CCN1CCCC1CNC(=O)c1cc(S(N)(=O)=O)ccc1OC` (stereo not given) [Sulpiride], the “z-score of subpopulation abundance” value is 0.31. In the case of `O=C(O)c1cc(-c2ccc(F)cc2F)ccc1O` [Diflunisal], the “z-score of subpopulation abundance” value stood at 0.56. With `CCOc1ccc(NC(C)=O)cc1` [Phenacetin] the figure was -0.65; with `CC[C@H]1OC(=O)[C@H](C)[C@@H](O[C@H]2C[C@@](C)(OC)[C@@H](O)[C@H](C)O2)[C@H](C)[C@@H](O[C@@H]2O[C@H](C)C[C@H](N(C)C)[C@H]2O)[C@](C)(O)C[C@@H](C)[C@@H]2N[C@@H](COCCOC)O[C@H]([C@H]2C)[C@]1(C)O` [Dirithromycin], 0.38.

Regarding `Cc1c(-c2ccc(O)cc2)n(Cc2ccc(OCCN3CCCCCC3)cc2)c2ccc(O)cc12` [Bazedoxifene Acetate], the “z-score of subpopulation abundance” value is -0.2. With `Clc1ccc(CCC(Cn2ccnc2)Sc2c(Cl)cccc2Cl)cc1` (stereo not given) [Butoconazole nitrate], the “z-score of subpopulation abundance” value is -1.91. Take `OC(c1cc(C(F)(F)F)nc2c(C(F)(F)F)cccc12)C1CCCCN1` (stereo not given) [Mefloquine HCl]: the “z-score of subpopulation abundance” value was 0.1.

In the case of `N=C(N)NS(=O)(=O)c1ccc(N)cc1` [Sulfaguanidine], the “z-score of subpopulation abundance” value is -0.1. As to `CCNC(=O)[C@@H]1CCCN1C(=O)[C@H](CCCNC(=N)N)NC(=O)[C@H](CC(C)C)NC(=O)[C@@H](CC(C)C)NC(=O)[C@H](Cc1ccc(O)cc1)NC(=O)[C@H](CO)NC(=O)[C@H](Cc1c[nH]c2ccccc12)NC(=O)[C@H](Cc1c[nH]cn1)NC(=O)[C@@H]1CCC(=O)N1` [Leuprolide Acetate], the “z-score of subpopulation abundance” value is 0.44. With `CNCC[C@H](Oc1cccc2ccccc12)c1cccs1` [Duloxetine HCl] the figure was -0.57; with `CO[C@H]1C[C@@H]2CC[C@@H](C)[C@@](O)(O2)C(=O)C(=O)N2CCCC[C@H]2C(=O)O[C@H]([C@H](C)C[C@@H]2CC[C@@H](O)[C@H](OC)C2)CC(=O)[C@H](C)/C=C(\C)[C@@H](O)[C@@H](OC)C(=O)[C@H](C)C[C@H](C)/C=C/C=C/C=C/1C` [Rapamycin (Sirolimus)], -1.39; with `C[C@@H](O)[C@H]1C(=O)N2C(C(=O)O)=C([C@H]3CCCO3)S[C@H]12` [Faropenem Sodium], -0.03. As for `Nc1c2c(nc3ccccc13)CCCC2` [Tacrine hydrochloride hydrate], the “z-score of subpopulation abundance” value is -0.15. Regarding `Cc1onc(-c2c(F)cccc2Cl)c1C(=O)N[C@@H]1C(=O)N2[C@@H]1SC(C)(C)[C@@H]2C(=O)O` [Flucloxacillin sodium], the “z-score of subpopulation abundance” value was -0.25. On to `Cc1cccc(C)c1NC(=O)C1CCCCN1C` (stereo not given) [Mepivacaine HCl], for which the “z-score of subpopulation abundance” value is -0.36.

As for `Cc1ccc(C(=O)C(C)CN2CCCCC2)cc1` (stereo not given) [Tolperisone HCl], the “z-score of subpopulation abundance” value was -0.42.

With `COc1ccc(C(Cl)=C(c2ccc(OC)cc2)c2ccc(OC)cc2)cc1` [Chlorotrianisene], the “z-score of subpopulation abundance” value was 0.44. On to `COc1ccc(CNc2nc(N3CCC[C@H]3CO)ncc2C(=O)NCc2ncccn2)cc1Cl` [Avanafil], for which the “z-score of subpopulation abundance” value was -0.77. `CCN1CCCC1CNC(=O)c1cc(S(=O)(=O)CC)c(N)cc1OC` (stereo not given) [Amisulpride]: the “z-score of subpopulation abundance” value is -0.08. Regarding `COC1C(O)CC(=O)OC(C)CC=CC=CC(OC2CCC(N(C)C)C(C)O2)C(C)CC(CC=O)C1OC1OC(C)C(OC2CC(C)(O)C(O)C(C)O2)C(N(C)C)C1O` (stereo not given) [Spiramycin], the “z-score of subpopulation abundance” value was -0.29. The value for `Cc1cc(-n2c(=O)[nH]c(=O)n(C)c2=O)ccc1Oc1ccc(SC(F)(F)F)cc1` [Toltrazuril] was -0.15; that for `C[C@]12CC[C@@H]3c4ccc(O)cc4CC[C@H]3[C@@H]1CCC2=O` [Estrone] was 0.44.

In the case of `CC(=O)OC1CC2(C)C(CC(O)C3C4(C)CCC(O)C(C)C4CCC32C)C1=C(CCC=C(C)C)C(=O)O` (stereo not given) [Fusidine], the “z-score of subpopulation abundance” value stood at 2.4. In the case of `COc1ccc(-c2nc3cc(C4=NNC(=O)CC4C)ccc3[nH]2)cc1` (stereo not given) [Pimobendan], the “z-score of subpopulation abundance” value came to 1.93. As for `CN(Cc1ccc(C(C)(C)C)cc1)Cc1cccc2ccccc12` [Butenafine HCl], the “z-score of subpopulation abundance” value is -0.23. With `C=C1CCN([C@H](C)[C@](O)(Cn2cncn2)c2ccc(F)cc2F)CC1` [Efinaconazole] the figure was 0.13. As to `COc1ccc([C@@H]2Sc3ccccc3N(CCN(C)C)C(=O)[C@@H]2OC(C)=O)cc1` [Diltiazem HCl], the “z-score of subpopulation abundance” value is 0.4. Regarding `Cc1c(-c2ccc(O)cc2)n(Cc2ccc(OCCN3CCCCCC3)cc2)c2ccc(O)cc12` [Bazedoxifene HCl], the “z-score of subpopulation abundance” value is -0.9.

For `CCOC(=O)c1ccc(N)cc1` [Benzocaine], the “z-score of subpopulation abundance” value was -0.13. For the molecule `CCCCCCCCCC(=O)N[C@@H](Cc1c[nH]c2ccccc12)C(=O)N[C@H](CC(N)=O)C(=O)N[C@@H](CC(=O)O)C(=O)N[C@@H]1C(=O)NCC(=O)N[C@@H](CCCN)C(=O)N[C@@H](CC(=O)O)C(=O)N[C@H](C)C(=O)N[C@@H](CC(=O)O)C(=O)NCC(=O)N[C@H](CO)C(=O)N[C@@H]([C@H](C)CC(=O)O)C(=O)N[C@@H](CC(=O)c2ccccc2N)C(=O)O[C@@H]1C` [Daptomycin], the “z-score of subpopulation abundance” value is 0.51. With `COc1ccnc(C[S+]([O-])c2nc3cc(-n4cccc4)ccc3[nH]2)c1C` (stereo not given) [Ilaprazole] the figure was 2.44.
